Measurements as given in PubChem BioAssay (EPA / NIEHS).
The source made the active and inactive calls. How the source made its calls: active means hit-call score of the fitted dose curve at least 0.9, where 1 is the maximum; inactive means score below 0.9.

Experiments:
[1] = read-out: Collagen I, COL1A1 (gene 1277); experiment: BSK_MyoF_CollagenI: BioMAP Diversity Plus: MyoF Assay for Collagen I Biomarker Activity (AID 2284238); conditions: primary human lung fibroblasts
In short: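 Measured by ELISA: Collagen I from human lung fibroblasts 24 h after compound addition, analysed for signal gain with DMSO as baseline; overt toxicity read from SRB staining of parallel cultures at the same time.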

[2] = read-out: Collagen III, COL3A1 (gene 1281); experiment: BSK_MyoF_CollagenIII: BioMAP Diversity Plus: MyoF Assay for Collagen III Biomarker Activity (AID 2284239); conditions: primary human lung fibroblasts
In short: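 Multiplexed cell assay in lung fibroblasts, harvested at 24 h post-dose. Collagen III detected by ELISA, with positive-direction fitting relative to DMSO vehicle.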

[3] = read-out: Interleukin 2 (IL2), IL2 (gene 3558); experiment: BSK_BT_xIL2: BioMAP Diversity Plus: BT Assay for Interleukin 2 (IL2) Biomarker Activity (AID 2284245); conditions: primary human B cells with PBMC
In short: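 B cell + PBMC co-culture (human primary), compound added, 24 h incubation; secreted IL-2 measured multiplexed on Luminex xMAP; gain-of-signal fit vs DMSO.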

[4] = read-out: Basic fibroblast growth factor (bFGF), FGF2 (gene 2247); experiment: BSK_MyoF_bFGF: BioMAP Diversity Plus: MyoF Assay for Basic fibroblast growth factor (bFGF) Biomarker Activity (AID 2284246); conditions: primary human lung fibroblasts
In short: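 ELISA-measured bFGF level serves as the read-out, taken 24 h after chemical dosing of human lung fibroblasts. Values represent signal gain over the DMSO negative control.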

[5] = read-out: Collagen IV, COL4A1 (gene 1282); experiment: BSK_MyoF_CollagenIV: BioMAP Diversity Plus: MyoF Assay for Collagen IV Biomarker Activity (AID 2284247); conditions: primary human lung fibroblasts
In short: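 Steps: dose human lung fibroblasts; culture 24 h; quantify Collagen IV by ELISA; fit increase versus DMSO control. Parallel SRB total-protein staining (0.1% SRB after 10% TCA fixation, 560 nm) tracks overt cytotoxicity.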

[6] = read-out: Plasminogen activator inhibitor-1 (PAI1), SERPINE1 (gene 5054); experiment: BSK_MyoF_PAI1: BioMAP Diversity Plus: MyoF Assay for Plasminogen activator inhibitor-1 (PAI1) Biomarker Activity (AID 2284256); conditions: primary human lung fibroblasts
In short: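 In this multiplexed primary-cell system, fibroblasts from human lung received compound for 24 h before ELISA detection of PAI-1; overt toxicity was checked by SRB (0.1%, TCA-fixed, 560 nm) in parallel wells.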

[7] = read-out: Interleukin-8 (IL8), CXCL8 (gene 3576); experiment: BSK_MyoF_IL8: BioMAP Diversity Plus: MyoF Assay for Interleukin-8 (IL8) Biomarker Activity (AID 2284261); conditions: primary human lung fibroblasts
In short: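 DMSO-normalised, upward-fitted IL-8 ELISA signal; human lung fibroblasts, 24 h chemical treatment.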

Decorin, DCN (gene 1634) = experiment: BSK_MyoF_Decorin: BioMAP Diversity Plus: MyoF Assay for Decorin Biomarker Activity (AID 2284265); conditions: primary human lung fibroblasts
In short: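 In this multiplexed fibroblast system, secreted or surface decorin is detected by ELISA one day after dosing, with increases scored against the DMSO vehicle.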

[8] = BSK_MyoF_SRB: Viability Assessment in the BioMAP Diversity Plus: MyoF Assay (AID 2284267); conditions: primary human lung fibroblasts;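 further: total protein by SRB absorbance in parallel cultures as cytotoxicity measure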
In short: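 Read-out is SRB absorbance at 560 nm, reflecting total protein in parallel lung fibroblast cultures harvested 24 h after compound addition. Cells were TCA-fixed (10%) and stained with 0.1% SRB; activity is referenced to DMSO.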

[9] = read-out: Matrix Metallopeptidase 1 (MMP1), MMP1 (gene 4312); experiment: BSK_MyoF_MMP1: BioMAP Diversity Plus: MyoF Assay for Matrix Metallopeptidase 1 (MMP1) Biomarker Activity (AID 2284268); conditions: primary human lung fibroblasts
In short: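 Fibroblasts from human lung receive compound for 24 h before ELISA quantitation of MMP1. DMSO serves as baseline, and the endpoint is fitted for signal gain.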

[10] = read-out: TIMP metallopeptidase inhibitor 1 (TIMP1), TIMP1 (gene 7076); experiment: BSK_MyoF_TIMP1: BioMAP Diversity Plus: MyoF Assay for TIMP metallopeptidase inhibitor 1 (TIMP1) Biomarker Activity (AID 2284269); conditions: primary human lung fibroblasts
In short: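 ELISA quantified TIMP-1 levels after 24 h dosing of primary human lung fibroblasts, with DMSO as baseline. Parallel SRB total protein staining (0.1% SRB after TCA fixation, 560 nm) flagged overt cytotoxicity.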

[11] = CCTE_Mundy_HCI_Cortical_NOG_BPCount: CCTE's Neurite Outgrowth Assay in rat cortical cells for Branch Point Count, Mundy Lab (AID 2284237)
In short: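 Measured 50.33 h after dosing, this morphology endpoint uses rat primary cortical cultures labelled for betaIII-tubulin. Branch points are quantified by high-content imaging, with DMSO as negative control and baseline.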

[12] = CCTE_Mundy_HCI_hNP1_Casp3_7: CCTE's Caspase-Glo 3/7 Assay in human neuroprogenitor cells for Apoptosis, Mundy Lab (AID 2284240)
In short: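 Neuroepithelial-lineage stem cells from WA09 embryonic cells were treated with chemicals after 40–44 h of culture. Twenty-four hours later, caspase-3/7 activation was detected luminescently after a 30 min room-temperature reagent step, with DMSO as baseline.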

Measured: AC50

O=C(O)c1cn(C2CC2)c2cc(N3CCNCC3)c(F)cc2c1=O
inactive: [1] | [2] | [3] | [4] | [5] | [6] | [7] | Decorin, DCN (gene 1634) | [8] | [9] | [10]

CN(C)C(=N)N=C(N)N
inactive: [11] | [12]

CNC[C@H](O)c1cccc(O)c1
active: [2] 0.016 µM
inactive: [1] | [3] | [4] | [5] | [6] | [7] | Decorin, DCN (gene 1634) | [8] | [9] | [10]

N#Cc1ccc(CC(=NNC(=O)Nc2ccc(OC(F)(F)F)cc2)c2cccc(C(F)(F)F)c2)cc1
inactive: [11] | [1] | [2] | [12] | [3] | [4] | [5] | [6] | [7] | Decorin, DCN (gene 1634) | [8] | [9] | [10]

CC(C)Oc1ccccc1O
inactive: [1] | [2] | [3] | [4] | [5] | [6] | [7] | Decorin, DCN (gene 1634) | [8] | [9] | [10]

CCCCC(CC)COC(=O)/C=C\C(=O)OCC(CC)CCCC (stereo not given)
inactive: [1] | [2] | [4] | [5] | [6] | [7] | Decorin, DCN (gene 1634) | [8] | [9] | [10]
active: [3] 20 µM

CN(CCOc1ccc(CC2SC(=O)NC2=O)cc1)c1ccccn1 (stereo not given)
active: [1] 0.016 µM | [5] 0.111 µM | [6] 0.0541 µM | [9] 20 µM
inactive: [2] | [3] | [4] | [7] | Decorin, DCN (gene 1634) | [8] | [10]

CC1COc2ccccc2N1C(=O)C(Cl)Cl (stereo not given)
inactive: [3] | [4] | Decorin, DCN (gene 1634)
active: [1] 14.4 µM | [2] 29.6 µM | [5] 2.33 µM | [6] 5.3 µM | [7] 16.1 µM | [8] 20 µM | [9] 9.41 µM | [10] 4.69 µM

c1ccc2c(c1)c1cccc3ccc4cccc2c4c31
inactive: [1] | [2] | [3] | [4] | [7] | Decorin, DCN (gene 1634) | [8] | [9] | [10]
active: [5] 0.0413 µM | [6] 0.016 µM

O=C1OC2(c3cc(Br)c(O)c(Br)c3Oc3c2cc(Br)c(O)c3Br)c2c(Cl)c(Cl)c(Cl)c(Cl)c21
active: [1] 3.89 µM | [2] 4.52 µM | [4] 11.9 µM | [5] 2.72 µM | [6] 4.56 µM | [7] 20 µM | Decorin, DCN (gene 1634) 13.2 µM | [8] 9.73 µM | [10] 8.64 µM
inactive: [3] | [9]

CC1CCC(C(C)CS)CC1S (stereo not given)
inactive: [3] | [9]
active: [1] 5.96 µM | [2] 9.71 µM | [4] 7.89 µM | [5] 11.8 µM | [6] 8.22 µM | [7] 11.1 µM | Decorin, DCN (gene 1634) 10.1 µM | [8] 9.53 µM | [10] 11.1 µM

C=C(C)C(=O)O[C@H]1C[C@@H]2CC[C@@]1(C)C2(C)C
active: [1] 29.2 µM | [2] 31.9 µM | [4] 31.3 µM | [5] 25 µM | [6] 29.5 µM | Decorin, DCN (gene 1634) 31.7 µM | [8] 34.8 µM | [10] 32.3 µM
inactive: [3] | [7] | [9]
